MARV entry inh: Marburg virus entry inhibition; 300,000 compounds, 1.8% hits; AID 540276; Marburg virus pseudotyped entry inhibition, cell reporter; Potency, µM (titrated, usually from 37.8 µM), for the others: at the highest dose activity change, negative = inhibition, most hits filed as inhibitors; calls by dose curve; tested in HEK293 cells; also: potency is read from the fitted curve at half-maximal effect
HCMV inh: inhibitors of human cytomegalovirus. activity change, negative = inhibition, % at 57.5 µM. AID 1259415. 410,000 compounds, 4.5% hits. HFF cells, HCMV-luciferase reporter, 72 h; hits give low values; in the data active = activity change below about -60%; inconclusive = no clear call, values can overlap the other calls; inactive = above about -39%
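HFF cells seeded 16 h at 37C, treated with compounds, infected with luciferase-reporter HCMV at MOI 1 PFU/cell; luciferase read at 72 h post infection, normalized to buffer-only and Salinomycin controls.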
HCV inhibitor: inhibitors of hepatitis C virus infection; Huh7.5.1 HCVcc-Cre infection, luciferase reporter, 44 h; Potency, µM (top dose mostly 41.8 µM), for inactives: top-dose activity change, negative = inhibition, actives largely listed as inhibitors; 340,000 compounds, 3.4% hits; active = well fitted inhibition curve with a large enough effect; inconclusive = small, poorly fitted or top-dose-only effect, or another doubt; inactive = no such curve, though single readings can be large or run the other way; also: potency is read from the fitted curve at half-maximal effect
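Cells seeded at 1,000/well and cultured 4 h, then compounds added followed by HCVcc-Cre virus (~0.5 moi). After 44 h further culture, luciferase substrate was added, plates held 15 min at room temperature, and luminescence read for 15 sec.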
Lassa entry inh: inhibitors of Lassa virus binding or cell entry | 300,000 compounds, 1.2% hits | Potency, µM (titrated, usually from 37.9 µM), for inactives: at the highest dose activity change, negative = inhibition, actives largely listed as inhibitors | Lassa virus pseudotype entry inhibition, cell reporter; calls by dose curve; tested in HEK293 cells; also: potency is read from the fitted curve at half-maximal effect; nearly all actives have a fitted effect of over 50% in size
FMDV inh: foot and mouth disease virus antiviral activity. FMDV antiviral cell-based qHTS. 410,000 compounds, 1.2% hits. Potency, µM (top dose mostly 57.9 µM), inactives show at the highest dose activity change, negative = inhibition, hits mostly inhibitors; calls by dose curve; tested in HEK293T cells; also: read-out not given here; potency is read from the fitted curve at half-maximal effect; nearly all actives have a fitted effect of over 45% in size
* = called active by the depositor; ? = inconclusive; . = not tested or not shown; ! = a repeat was not active; [ ] = dose if it differs, or a comment. A selection: hits, their analogues and other compounds. The true share with any hit is near 7.9%. % is scaled to controls: 0 for no effect and ±100 for the full control effect.

SMILES	MARV entry inh	HCMV inh	HCV inhibitor	Lassa entry inh	FMDV inh
CCOc1ccc(N2CC(C(=O)Nc3ccc4c(c3)OCO4)CC2=O)cc1 (stereo not given)	?	-64.0*	-3.3%	.	29.3%
CCOc1ccc2nc(N3C(=O)CNC3=S)sc2c1	?	-106.4*	5.2%	?	-54.9%
CCCC(=O)OC/C(O)=C(\C#N)c1nc2ccccc2[nH]1	?	-73.2*	25.4%	-24.8%	-11.0%
CCOC(=O)C[C@H]1c2ccccc2S(=O)(=O)N1c1ccccc1	.	-22.4	11.1%	.	38.7%
Cc1cc(C(=O)Nc2cccc(-c3nc(CNC(=O)c4ccccc4C(F)(F)F)c(C)o3)c2)c(C)o1	.	.	.	.	27.8%
NS(=O)(=O)c1ccc(CCN2C(=O)/C(=C\c3ccc(Cl)cc3)SC2=S)cc1	?	-101.4*	?	?	-13.0%
CCCCCc1cc(=O)oc2c(C(CCN(CC)CC)c3ccc(OC)cc3)c(OC)cc(OC)c12 (stereo not given)	.	-80.6*	?	.	-4.8%
Cc1ccc(-c2nnc(Oc3cccc(C)c3)c3ccccc23)cc1	?	-36.1	-7.8%	-4.7%	-12.7%
Cc1cccc(Nc2nc(NCc3ccco3)nc(N)c2[N+](=O)[O-])c1	5.62µM*	-14.8	?	?	4.4%
Cc1ccc(C(=O)N2CCC(N3CCN(Cc4ccc(F)cc4)C(=O)C3=O)CC2)cc1	.	0.2	.	0.6%[46.1 µM]	6.2%
COc1ccc(OC)c(S(=O)(=O)N/N=C\c2c[nH]c3ccccc23)c1	-13.2%	12.3	11.2µM*	?	39.8%
O=C([C@H]1O[C@@H](n2ccc(=O)[nH]c2=O)[C@H](O)[C@@H]1O)N1CCN(Cc2ccccn2)CC1	.	9.1	.	.	0.0%
O=C(Nc1cccc2ccccc12)c1nn(C23CC4CC(CC(C4)C2)C3)cc1[N+](=O)[O-]	-16.1%	-70.9*	?	-15.1%	13.8%
COc1ccc(C(NC(=O)c2c(F)c(F)c(F)c(F)c2F)c2ccccc2)cc1 (stereo not given)	?	3.3	?	22.4µM*	?
O=C(N/N=C/c1ccc[nH]1)c1ccc2c(c1)OCO2	0.2%[46.1 µM]	51.6	12.6µM*	-9.0%	34.2%
COCCCNc1ncnc2sc(C(=O)N3CCCCC3)c(C)c12	.	.	.	.	-7.1%
Cc1ncc2c(c1CNC(=O)c1cncs1)CCN(C(=O)c1ccc(C(F)(F)F)cc1)C2	.	.	.	.	-2.7%
CCOc1ccc(C(=O)Nc2cccc(C(=O)O)c2)cc1Cl	?	46.9	12.2%	?	8.91µM*
CSc1nnc(C(C)(C)C)c(=O)n1/N=C/c1ccc(Cl)cc1	-2.0%[14.2 µM]	3.7	3.3%	17.1%	-9.0%
Cc1cc2nc(N3C(=O)CNC3=S)sc2cc1C	?	106.8	26.0%	?	-65.0%
COc1ccc(OCCN2CCC(C(=O)NC(c3ccccc3)c3ccc4ccccc4n3)CC2)cc1 (stereo not given)	.	.	.	.	-4.5%
O=C(NC12CC3CC(CC(C3)C1)C2)c1ccc(-c2ccc(Cl)cc2)o1	?	-23.9	?	?	4.3%
COc1ccc(NC(=O)/C=C/c2cccc(Br)c2)cn1	?	39.2	?	?	-26.3%
COC(=O)CC=C[C@@H](C)[C@H](NC(=O)OCC(Cl)(Cl)Cl)c1cccc(OC)c1	-7.5%[14.2 µM]	.	.	.	.
O=C(N[C@H](c1cccc(Br)c1)[C@@H]1CCCC=C1c1ccccc1)C(F)(F)F	-42.6%[14.2 µM]	.	.	.	.
SMILES	MARV entry inh	HCMV inh	HCV inhibitor	Lassa entry inh	FMDV inh
CCOC(=O)c1ccc(NC(=O)c2ccccc2[N+](=O)[O-])cc1	15.4%	22.0	?	?	10.4%
CC(=O)Nc1ccc2c(c1)C(=O)c1ccccc1C2=O	3.3%	33.6	10µM*	4.1%	57.0%
C/C(=N\NC(=O)c1ccccc1O)c1ccc(NC(=O)Cc2ccccc2)cc1	-20.8%	193.6	20.3%	-1.4%	2.0%
Cc1ccc(N2CN=c3s/c(=C\c4cccnc4)c(=O)n3C2)cc1	-20.5%[46.1 µM]	-69.0*	-11.5%	7.0%	19.0%
c1ccc(OCCSc2nnnn2C2CCCCC2)cc1	-4.9%	86.6	5.7%	14.1µM*	-21.8%
CCN(C(=O)CSc1nc2ccccc2nc1Cc1cccc(OC)c1)c1cccc(C)c1	.	12.7	.	7.08µM*	-23.9%
C[C@@H]1COC(=O)[C@H](NC(=O)OCC2c3ccccc3-c3ccccc32)C/C=C\C[C@@H](CC(=O)N[C@H](CO)Cc2ccccc2)C(=O)N1	.	-22.9	?	.	-2.6%
O=C(Nc1cc(F)ccc1F)c1ccc(-n2cncn2)c([N+](=O)[O-])c1	28.7%[46.1 µM]	-5.1	-24.9%	16.5%	13.4%
Clc1ccc(-c2c[n+](Cc3cccc(Cl)c3)c3n2CCC3)cc1	0.7%	-93.6*	-4.9%	-0.9%	-11.7%
CCN(CC)C(=O)c1cc(-c2ccc3c(c2)OCO3)on1	?	150.3	7.4%	?	23.7%
COc1cccc(Cn2cccc(NC(=O)Nc3ccccc3C)c2=O)c1	.	-16.7	10µM*	.	?
CCCN1C(=O)C(=O)c2cc(Cl)ccc21	.	-85.6*	?	.	-0.4%
Cc1cccc(NC(=O)Cn2cc(C(=O)c3ccco3)c3ccccc32)c1C	?	-87.5*	.	-24.7%[46.1 µM]	0.0%
CCOC(=O)c1ccccc1NC(=O)N1CCC(CN2CCOCC2)CC1	.	66.1	.	20.6%[46.1 µM]	-1.7%
COC(=O)[C@]12C[C@H](CC(=O)NCC34CC5CC(CC(C5)C3)C4)C(=O)N(Cc3ccc4c(c3)OCO4)C1=C[C@H](COCc1ccccc1)O[C@@H]2C	.	-62.7*	.	.	.
Cc1ccc(NC(=O)Cn2cc(C(=O)c3cccs3)c3ccccc32)cc1C	11.2µM*	?	.	?	-6.6%
O=C(O)c1cn(-c2ccccc2)nc1-c1ccncc1	22.6%[46.1 µM]	37.2	5.4%	7.3%	9.6%
O=C(Nc1cccc(S(=O)(=O)N2CCCCC2)c1)c1ccc(OCC2CCCO2)cc1 (stereo not given)	?	-66.2*	?	?	?
COc1ccc([C@@H]2[C@@H](C(=O)N3CCOCC3)CC(=O)N2C(=O)C2CC2)cc1	.	11.4	.	.	.
COc1ccc(-c2[nH]c3ccccc3c2SCCNC(=O)c2ccccc2)cc1	?	-28.3	12.6µM*	?	0.0%
CC[C@H](CC[C@@H](C)[C@H]1CC[C@H]2[C@@H]3CC=C4C[C@@H](O)CC[C@]4(C)[C@H]3CC[C@]12C)C(C)C	.	.	.	.	-9.6%
Cc1ccsc1C(=O)OCC(=O)NC1CCCC(C)C1C (stereo not given)	9.1%	-13.7	14.2%	-1.7%	25.8%
C=CCN(c1ccccc1OC)S(=O)(=O)c1cccc(C(=O)NCc2cccs2)c1	?	-63.1*	4.47µM*	?	-19.8%
CCN1C(=NCc2ccco2)N[C@@H](CCc2ccccc2)[C@H](C(=O)OC)[C@H]1C	33.1%[14.2 µM]	.	.	?	.
O=C(CN1CCN(S(=O)(=O)c2ccc(Br)cc2)CC1)N/N=C/c1ccc(Cl)c([N+](=O)[O-])c1	14.6µM*	-24.8	11.2µM*	?	-15.4%
